Screens deposited in PubChem by National Center for Advancing Translational Sciences (NCATS).
Pf growth 96h = Primary qHTS for delayed death inhibitors of the malarial parasite plastid, 96 hour incubation. P. falciparum luciferase reporter growth, 96 h. Potency, µM (titrated, usually from 28.7 µM), inactives show top-dose activity change, negative = inhibition, usual class: inhibitors. actives 6.9% (n = 320,000). AID 504834, 2011; also: % is scaled to controls: 0 for no effect and ±100 for the full control effect
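Plates of compound plus infected erythrocytes (2% hematocrit, 0.05% parasitemia final) incubate 96 hours, 37 C, 5% CO2. Detection reagent added; reduced luminescence from the parasites' luciferase reporter flags inhibition.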
SARS PLP yeast = qHTS of Yeast-based Assay for SARS-CoV PLP. Potency, µM (titrated, usually from 32.9 µM), inactives show at the highest dose activity, positive = growth rescue, most hits filed as activators. S. cerevisiae expressing SARS-CoV PLpro, growth rescue. actives 0.19% (n = 330,000); calls by dose curve; also: 0% is about no effect; nearly all actives have a fitted effect of over 55% in size
Pf growth 48h = Primary qHTS for delayed death inhibitors of the malarial parasite plastid, 48 hour incubation; P. falciparum luciferase growth in erythrocytes, 48 h; Potency, µM (doses to about 28.7 µM), for the others: at the top dose activity change, negative = inhibition, actives largely listed as inhibitors; actives 5.9% (n = 310,000); also: % is scaled to controls: 0 for no effect and ±100 for the full control effect
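Luminescence readout; reporter = integrated firefly luciferase in P. falciparum. RBC culture at 2% hematocrit, 0.1% parasitemia final, 37 C/5% CO2; decreased signal taken as growth inhibition.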
AmpC inh no detg = qHTS Inhibitors of AmpC Beta-Lactamase (assay without detergent); Potency, µM (series often up to 57.1 µM), without a hit: at the highest dose activity change, negative = inhibition, most hits filed as inhibitors; AmpC nitrocefin hydrolysis, absorbance 480 nm, 0.0001% Triton; actives 0.52% (n = 330,000);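 also: plate controls were no compound for no effect and no enzyme for full effect; nearly all actives have a fitted effect of over 20% in size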
Target sequence (P00811 whole entry, looked up): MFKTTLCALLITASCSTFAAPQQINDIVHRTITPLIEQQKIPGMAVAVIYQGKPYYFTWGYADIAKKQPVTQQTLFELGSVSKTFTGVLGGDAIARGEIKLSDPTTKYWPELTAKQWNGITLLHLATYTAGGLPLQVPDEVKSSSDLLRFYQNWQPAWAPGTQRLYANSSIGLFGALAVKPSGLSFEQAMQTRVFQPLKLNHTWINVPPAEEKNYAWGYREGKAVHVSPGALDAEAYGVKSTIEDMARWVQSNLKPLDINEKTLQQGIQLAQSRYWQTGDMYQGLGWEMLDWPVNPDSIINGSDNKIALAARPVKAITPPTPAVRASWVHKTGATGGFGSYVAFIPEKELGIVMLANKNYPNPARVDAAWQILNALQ
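AmpC (5.3 nM in the dispensed reagent) in 20 mM phosphate pH 7.0 with 0.01% (detergent screen) or 0.0001% Triton X-100 was preincubated with compounds for 15 min at room temperature. Nitrocefin was then added from an 800 uM solution, and hydrolysis was followed at 480 nm.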
AmpC inh detg = qHTS Inhibitors of AmpC Beta-Lactamase (assay with detergent); P00811; AmpC hydrolysis of nitrocefin, absorbance 480 nm, 0.01% Triton; Potency, µM (top dose mostly 114 µM), without a hit: at the highest dose activity change, negative = inhibition, most hits filed as inhibitors; actives 0.041% (n = 370,000); AID 485294, 2010;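 also: 0% = no-compound wells and -100% = no-enzyme wells; nearly all actives have a fitted effect of over 25% in size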
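20 mM phosphate pH 7.0 + 0.01% (detergent screen) or 0.0001% Triton X-100; 5.3 nM AmpC reagent; cpd preinc 15 min RT; nitrocefin (800 uM stock) to start; A480 q20 s × 4 min; Activity was normalised to no-enzyme and no-compound control wells.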
Sm TGR block = qHTS Assay for the Inhibitors of Schistosoma Mansoni Peroxiredoxins; actives 3% (n = 360,000); AID 485364, 2010; Schistosoma mansoni thioredoxin glutathione reductase (TGR), Q962Y6; Potency, µM (titrated, usually from 114 µM), inactives show at the highest dose activity change, negative = inhibition, usual class: inhibitors; purified TGR, DTNB reduction, TNB absorbance 405 nm; also: % is scaled to controls: 0 for no effect and ±100 for the full control effect; nearly all actives have a fitted effect of over 60% in size
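TGR 20 nM + NADPH 100 uM (dispensed conc.), cpd preinc 15 min RT; start with NADPH (500 uM addition) then DTNB (15 mM addition). Kinetic TNB absorbance, 405 nm filter. Four-parameter Hill fit across titration.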
* hit, by the source's call; ? = inconclusive; . = no result shown; [ ] = another dose, or the depositor's remark. Compounds with a hit are over-represented: about 12% of the library has one in this group of screens. Unless noted, calls follow the shape of the dose curve; as a rule, active = well fitted curve in the direction sought with a large enough effect; inconclusive = small, poorly fitted or top-dose-only effect, or another doubt; inactive = no such curve, though single readings can be large; an effect the other way counts as inactive or inconclusive. Potency is read from the fitted curve at half-maximal effect.

SMILES	Pf growth 96h	SARS PLP yeast	Pf growth 48h	AmpC inh no detg	AmpC inh detg	Sm TGR block
Cc1cc(=O)[nH]c(SCC(=O)Nc2c(C)n(C)n(-c3ccccc3)c2=O)n1	-12%	1%	-10%	-6%	6%	3%
CCOC(=O)N1CCN(C(=O)c2cn(CC)c3ccc(S(=O)(=O)N4CCCCC4)cc3c2=O)CC1	23%	-1%	-11%	-6%	-2%	1%
COc1ccc(OCc2nc3c4c(ncn3n2)-c2ccccc2CC42CCCC2)cc1	13µM*	17%	?	-30%	?	-3%
CCCN(CCC)C(=O)CC(c1ccccc1)c1ccco1 (stereo not drawn)	?	-3%	12µM*	52%	-13%	14µM*
CC(C)c1cc2c(cc1S(=O)(=O)O)[C@@]1(C)CCC[C@@](C)(C(=O)O)[C@@H]1CC2	-5%	.	13%	.	.	.
Cc1cccn2c(=O)c(C(=O)NC3CC(C)CC(C)(C)C3)c(O)nc12 (stereo not drawn)	?	-4%	3.7µM*	-9%	-5%	-1%
CCc1nnc(NS(=O)(=O)c2ccc(NC(=S)NC(=O)c3ccc(OC)cc3)cc2)s1	-2%	14%	?	-22%	-15%	40µM*
CCC(C)NC(=O)/C(=C/c1ccco1)c1ccccc1 (stereo not drawn)	37%	3%	?	-8%	3%	10µM*
O=C(O)c1ccc(-n2c(O)c(/C=C3\C=Nc4ccccc43)c(=O)[nH]c2=O)cc1	?	4%	4%	-23%	-6%	?
CC1=C(C(=O)Nc2ccc([N+](=O)[O-])cc2)C(c2cccc(C(F)(F)F)c2)NC(=S)N1c1ccccc1 (stereo not drawn)	.	-1%	13µM*	-45%	-6%	-13%
COc1cc(NC(=O)CCCc2nnc3n(CC(C)C)c(=O)c4sccc4n23)cc(OC)c1	.	.	.	.	12%	-3%
Clc1ccc(/C=C/c2ncc3ccccn23)cc1	0%	-1%	28%	-19%	-1%	6%
COc1cc(Cl)c(C)cc1NC(=O)c1nn(C)c2c1CSc1ccccc1-2	.	.	.	.	10%	6%
CC(=O)Nc1ccc(N2C(=O)CC(Sc3nc(C)cc(C)n3)C2=O)cc1 (stereo not drawn)	11%	1%	.	-22%	-8%	50µM*
COc1ccc(CNC(=O)CCc2ccc(S(=O)(=O)N3CCCCCC3)cc2)cc1	?	10%	?	-2%	3%	-2%
Cc1cc(C)c(NC(=O)CN2C(=O)NC3(CCCc4ccccc43)C2=O)c(Cl)c1 (stereo not drawn)	-27%	6%	?	-22%	-21%	0%
Cc1cc(C)c(NC(=O)CSc2nc3c(c(=O)n2C)SC(C)C3)c(C)c1 (stereo not drawn)	?	-7%	-4%	3.2µM*	-19%	1%
CN1CCCN(Cc2ccc(Cl)cc2Cl)CC1	-26%	-4%	.	0%	-4%	7%
COc1ccc(NC(=O)CC2C(=O)N(c3ccccc3)C(=O)N2Cc2cccnc2)cc1 (stereo not drawn)	.	.	.	.	16%	3%
CC1(C)CCCC(C)(C)N1CC(O)COCCOc1ccc(Br)cc1 (stereo not drawn)	?	15%	5.9µM*	53%	6%	-2%
CC(C)n1nnnc1SCC(=O)NCc1ccc2c(c1)OCO2	?	3%	4%	-7%	-17%	10%
COc1cc(C(=O)OCC(=O)NCc2ccc(F)cc2)ccc1OCC(C)C	29%	1%	1%	0%	3%	3%
O=C1CS/C(=N/N=C/c2ccco2)N1Cc1ccc(F)cc1	23%	0%	5%	-33%	2%	25µM*
COc1ccc(C(=O)N2CCc3cc(OC)c(OC)cc3C2c2ccc(OC)c(OC)c2)cc1OC (stereo not drawn)	6.6µM*	1%	13µM*	180%	-2%	-14%
C[C@@H]1COC(=O)[C@@H](CC(=O)OC(C)(C)C)C/C=C\C[C@@H](CC(=O)NCCO)C(=O)N1	.	16%	.	-4%	.	.
SMILES	Pf growth 96h	SARS PLP yeast	Pf growth 48h	AmpC inh no detg	AmpC inh detg	Sm TGR block
CCOc1ccc(-c2n[nH]c(C)c2Oc2ccc(OC)cc2)c(O)c1	.	-2%	13µM*	-20%	-7%	-7%
COc1ccc(NC(=O)CN(C)C(=O)/C=C/c2cn(-c3ccccc3)nc2-c2ccc(C)cc2)cc1	13µM*	1%	9.3µM*	-1%	0%	-4%
O=C(O)CCC(=O)CCC(=O)c1ccccc1	?	4%	10%	1%	5%	45µM*
C=CCn1c(O)c(/C(C)=N/N2CCCCCC2)c(=O)[nH]c1=O	-17%	1%	7%	-18%	-1%	9%
CCOC(=O)c1cnc2ccc(OCC)cc2c1NCc1cccnc1	6.6µM*	-13%	?	21%	-5%	-3%
Cc1nc2ccc(Br)cn2c1C(=O)N/N=C\c1ccccc1[N+](=O)[O-]	?	0%	47%	7%	-6%	.
C[C@H](NC(=O)OCc1ccccc1)C(=O)NNC(=O)[C@H](C)NC(=O)OCc1ccccc1	6%	0%	-10%	-2%	-5%	-1%
Cc1nc(-c2ccc(S(=O)(=O)Nc3ccc(S(N)(=O)=O)cc3)cc2)co1	10µM*	5%	-4%	-23%	-6%	-11%
Cc1nc2ccc([N+](=O)[O-])cc2c(=O)n1Cc1ccc(F)cc1	0%	6%	-15%	-7%	-4%	1%
Fc1ccc(Cl)cc1/C=N/n1cnnc1SCc1ccccc1	?	0%	.	2%	9%	5%
Cc1nnc(NC(=O)C2CCCN(c3ncccn3)C2)s1 (stereo not drawn)	5%	-13%	6%	0%	?	0%
Cc1ccc(-n2nc(C)c3c(C)c(CCC(=O)NC(C)c4ccccc4)c(C)nc32)cc1 (stereo not drawn)	9.3µM*	-4%	.	2%	?	3%
Cc1ccc(CN2CCN(Cc3cn[nH]c3C3CCCCC3)CC2CCO)cc1 (stereo not drawn)	?	-1%	-9%	82%	-5%	-2%
NC1=NC[C@@H](Cc2ccc(O)cc2)N1CCc1cccc(F)c1	1.9µM*	-4%	10µM*	-37%	11%	9%
CC[C@H](C)Cc1cn([C@@H](CCCN=C(NC(=O)OC(C)(C)C)NC(=O)OC(C)(C)C)C(=O)NCCCCCCCCCCC(=O)N2CCN(C(=O)OC(C)(C)C)CC2)nn1	1.5µM*	0%	1µM*	140%	?	-4%
CCCc1c(C(=O)Nc2ccc(F)cc2C)cnn1-c1ccccc1	5%	-2%	-2%	-4%	8%	6%
CCOC(=O)N1CCc2c(sc(NC(=O)CCS(=O)(=O)c3ccccc3)c2C(N)=O)C1	15µM*	-1%	?	29%	0%	-27%
N#Cc1c(-c2cccc(Br)c2)cc(-c2cccnc2)nc1N	?	?	13µM*	-3%	0%	3%
